Active and inactive are the calls of the source. Rule for the calls: active = hit-call score of the fitted dose curve at least 0.9, where 1 is the maximum; inactive = score below 0.9.
Columns and labels:
Details in all cases: mRNA level, 48 h; actives raise or lower the signal
[1] = read-out: Alpha-fetoprotein (AFP) gene, AFP (gene 174); assay: LTEA_HepaRG_AFP: Life Technologies and Expression Analysis (LTEA) Assay for Alpha-fetoprotein (AFP) gene using HepaRG (AID 2283472)
Summary of the method: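 AFP transcript measured by TaqMan qRT-PCR with three housekeeping genes for normalization, after 48 h chemical treatment of HepaRG cells (top 100 uM, half-log steps, 0.5% DMSO). Gain or loss fitted against vehicle.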

[2] = read-out: BCL2L11 (gene 10018); assay: LTEA_HepaRG_BCL2L11: Life Technologies and Expression Analysis (LTEA) Assay for Bcl-2 (BCL2L11) gene using HepaRG (AID 2283473)
Summary of the method: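 HepaRG, 48 h exposure, 8-pt half-log series from 100 uM in 0.5% DMSO, duplicates; qRT-PCR (Fluidigm TaqMan) for BCL2L11, housekeeping-normalized; bidirectional curve fit relative to DMSO baseline.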

[3] = read-out: Apolipoprotein A-V (APOA5) gene, APOA5 (gene 116519); assay: LTEA_HepaRG_APOA5: Life Technologies and Expression Analysis (LTEA) Assay for Apolipoprotein A-V (APOA5) gene using HepaRG (AID 2283474)
Summary of the method: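 HepaRG, 48 h chemical exposure in serum-free induction medium, 8-pt half-log series (top 100 uM), 0.5% DMSO vehicle, duplicates. Readout: APOA5 mRNA by qRT-PCR, housekeeping-normalized; bidirectional fit vs DMSO baseline.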

[4] = read-out: Apoptosis regulator Bcl-2 (Homo sapiens) (UniProt P10415); assay: LTEA_HepaRG_BCL2: Life Technologies and Expression Analysis (LTEA) Assay for Bcl-2 gene using HepaRG (AID 2283475)
Summary of the method: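 qRT-PCR of BCL2 transcript, normalized to three housekeeping genes (ACTB, GAPDH, POLR2A), after 48 h chemical exposure of HepaRG cells; concentrations top 100 uM with half-log dilutions, 0.5% DMSO vehicle, duplicates; changes up or down fitted relative to vehicle.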

[5] = read-out: Bcl-2 (BID) gene, BID (gene 637); assay: LTEA_HepaRG_BID: Life Technologies and Expression Analysis (LTEA) Assay for Bcl-2 (BID) gene using HepaRG (AID 2283476)
Summary of the method: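 Duplicate 48 h treatments of HepaRG cells in serum-free induction medium spanned 100 uM downward in half-log steps, 0.5% DMSO. Transcript change quantified by qRT-PCR against three housekeeping genes, fitted up or down versus DMSO.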

[6] = read-out: Caspase-3 (Homo sapiens) (UniProt P42574); assay: LTEA_HepaRG_CASP3: Life Technologies and Expression Analysis (LTEA) Assay for cysteine-aspartic acid protease (CASP3) using HepaRG (AID 2283477)
Summary of the method: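 HepaRG, 48 h exposure, 8 conc. (top 100 uM, half-log steps, duplicate), 0.5% DMSO vehicle; qRT-PCR of CASP3 transcript, housekeeping-normalised (ACTB/GAPDH/POLR2A); bidirectional curve fit vs DMSO baseline.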

[7] = read-out: Cytochrome P450 (CYP24A1), CYP24A1 (gene 1591); assay: LTEA_HepaRG_CYP24A1: Life Technologies and Expression Analysis (LTEA) Assay for Cytochrome P450 (CYP24A1) using HepaRG (AID 2283478)
Summary of the method: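 qRT-PCR read-out: CYP24A1 transcript levels normalized to three housekeeping genes, bidirectional curve fits against 0.5% DMSO baseline. Human HepaRG cells treated 48 h with chemicals at eight concentrations from 100 uM in half-log steps.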

[8] = read-out: Cytochrome P450 (CYP1A2), CYP1A2 (gene 1544); assay: LTEA_HepaRG_CYP1A2: Life Technologies and Expression Analysis (LTEA) Assay for Cytochrome P450 (CYP1A2) using HepaRG (AID 2283479)
Summary of the method: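 HepaRG, 48 h exposure, top 100 uM, half-log 8-pt, 0.5% DMSO vehicle, duplicates. Readout: TaqMan qRT-PCR of CYP1A2 mRNA, housekeeping-normalized (ACTB/GAPDH/POLR2A). Gain/loss fit relative to DMSO baseline.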

[9] = read-out: cysteine-aspartic acid protease (CASP8), CASP8 (gene 841); assay: LTEA_HepaRG_CASP8: Life Technologies and Expression Analysis (LTEA) Assay for cysteine-aspartic acid protease (CASP8) using HepaRG (AID 2283480)
Summary of the method: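 qRT-PCR readout of CASP8 mRNA, normalized to three housekeeping genes, after 48 h chemical exposure of HepaRG cells; 8-point half-log series, top 100 uM, 0.5% DMSO vehicle. Bidirectional curve fitting against DMSO baseline.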

[10] = read-out: Cytochrome P450 (CYP2B6), CYP2B6 (gene 1555); assay: LTEA_HepaRG_CYP2B6: Life Technologies and Expression Analysis (LTEA) Assay for Cytochrome P450 (CYP2B6) using HepaRG (AID 2283481)
Summary of the method: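 Read-out is CYP2B6 mRNA by TaqMan qRT-PCR, normalized to three housekeeping genes and fitted bidirectionally against 0.5% DMSO baseline. Human HepaRG cells received test chemicals for 48 h, top concentration 100 uM, half-log dilutions.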

[11] = read-out: Cytochrome P450 2C19 (Homo sapiens) (UniProt P33261); assay: LTEA_HepaRG_CYP2C19: Life Technologies and Expression Analysis (LTEA) Assay for CYP2C19 using HepaRG (AID 2283482)
Summary of the method: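 HepaRG, 48 h chemical exposure, 8-pt half-log series from 100 uM in 0.5% DMSO, duplicates. Readout: CYP2C19 mRNA by TaqMan qRT-PCR, housekeeping-normalized. Bidirectional fit vs DMSO baseline; phenobarbital 1mM as induction control.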

[12] = read-out: CYP2C8 (gene 1558); assay: LTEA_HepaRG_CYP2C8: Life Technologies and Expression Analysis (LTEA) Assay for CYP2C8 using HepaRG (AID 2283483)
Summary of the method: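 HepaRG (human liver line), 48 h chemical exposure, 8-pt half-log series from 100 uM, 0.5% DMSO vehicle. Readout: CYP2C8 transcript by qRT-PCR, housekeeping-normalized. Bidirectional fit vs DMSO baseline.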

[13] = read-out: CYP2C9 (gene 1559); assay: LTEA_HepaRG_CYP2C9: Life Technologies and Expression Analysis (LTEA) Assay for CYP2C9 using HepaRG (AID 2283484)
Summary of the method: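 HepaRG, 48 h dosing, 8-pt half-log series, top 100 uM, 0.5% DMSO vehicle. Read-out: CYP2C9 transcript by TaqMan qRT-PCR, housekeeping-normalized (ACTB/GAPDH/POLR2A). Gain or loss fitted vs DMSO baseline.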

[14] = read-out: CYP2E1 (gene 1571); assay: LTEA_HepaRG_CYP2E1: Life Technologies and Expression Analysis (LTEA) Assay for CYP2E1 using HepaRG (AID 2283485)
Summary of the method: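 CYP2E1 transcript measured by Fluidigm qRT-PCR against three housekeeping genes in human HepaRG cells treated 48 h (top 100 uM, half-log steps, 0.5% DMSO vehicle). Gain or loss fitted relative to DMSO baseline.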

[15] = read-out: CYP4A11 (gene 1579); assay: LTEA_HepaRG_CYP4A11: Life Technologies and Expression Analysis (LTEA) Assay for CYP4A11 using HepaRG (AID 2283486)
Summary of the method: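 CYP4A11 transcript levels were quantified by TaqMan qRT-PCR after HepaRG human liver cells were treated for 48 hours with test chemicals (top 100 uM, half-log dilutions, 0.5% DMSO). Gain or loss of signal was fitted relative to DMSO.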

[16] = read-out: DNA damage-inducible transcript 3 (DDIT3), DDIT3 (gene 1649); assay: LTEA_HepaRG_DDIT3: Life Technologies and Expression Analysis (LTEA) Assay for DNA damage-inducible transcript 3 (DDIT3) using HepaRG (AID 2283488)
Summary of the method: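 DDIT3 transcript was quantified by qRT-PCR with ACTB/GAPDH/POLR2A normalization after 48 h chemical treatment of differentiated HepaRG cells in 0.5% DMSO. Dosing was eight-point, half-log, top 100 uM, duplicate wells. Curves fitted bidirectionally versus DMSO.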

[17] = read-out: Pro-epidermal growth factor (Homo sapiens) (UniProt P01133); assay: LTEA_HepaRG_EGF: Life Technologies and Expression Analysis (LTEA) Assay for Epidermal growth factor (EGF) using HepaRG (AID 2283489)
Summary of the method: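 qRT-PCR readout of EGF transcript after 48 h chemical exposure of HepaRG cells; eight concentrations from 100 uM down in half-log steps, duplicate wells, 0.5% DMSO vehicle. Bidirectional curve fitting against DMSO baseline.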

[18] = read-out: Ezrin (EZR), EZR (gene 7430); assay: LTEA_HepaRG_EZR: Life Technologies and Expression Analysis (LTEA) Assay for Ezrin (EZR) using HepaRG (AID 2283491)
Summary of the method: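 EZR transcript levels came from Fluidigm qRT-PCR and were normalized to three housekeeping genes after 48 h chemical exposure of HepaRG cells. Dosing used an 8-point half-log series with a 100 uM top concentration in 0.5% DMSO, tested in duplicate; both directions were fitted versus vehicle.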

[19] = read-out: Cytochrome P450 3A4 (Homo sapiens) (UniProt P08684); assay: LTEA_HepaRG_CYP3A4: Life Technologies and Expression Analysis (LTEA) Assay for CYP3A4 using HepaRG (AID 2283487)
Summary of the method: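 Differentiated HepaRG cells, plated 48 h, then dosed 48 h in serum-free induction medium with 0.5% DMSO, 8 half-log concentrations up to 100 uM, duplicate. CYP3A4 mRNA by qRT-PCR, normalized to ACTB/GAPDH/POLR2A; bidirectional fit versus DMSO.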

[20] = read-out: Early growth response protein 1 (EGR1) transcription factor, EGR1 (gene 1958); assay: LTEA_HepaRG_EGR1: Life Technologies and Expression Analysis (LTEA) Assay for Early growth response protein 1 (EGR1) transcription factor using HepaRG (AID 2283490)
Summary of the method: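 HepaRG, 48 h exposure, 8-pt half-log series from 100 uM, 0.5% DMSO vehicle; EGR1 transcript by TaqMan qRT-PCR (Fluidigm array), housekeeping-normalized; bidirectional fit relative to DMSO baseline.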

Measured: AC50

Sequence of Apoptosis regulator Bcl-2 (Homo sapiens) (P10415 whole entry, looked up): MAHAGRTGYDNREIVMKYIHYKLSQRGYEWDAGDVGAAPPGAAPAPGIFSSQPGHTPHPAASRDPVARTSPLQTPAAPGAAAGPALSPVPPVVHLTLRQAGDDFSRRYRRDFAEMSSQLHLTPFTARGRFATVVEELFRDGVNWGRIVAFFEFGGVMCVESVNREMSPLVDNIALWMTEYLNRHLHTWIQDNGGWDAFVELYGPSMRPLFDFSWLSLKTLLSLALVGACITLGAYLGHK
Sequence of Cytochrome P450 2C19 (Homo sapiens) (P33261 whole entry, looked up): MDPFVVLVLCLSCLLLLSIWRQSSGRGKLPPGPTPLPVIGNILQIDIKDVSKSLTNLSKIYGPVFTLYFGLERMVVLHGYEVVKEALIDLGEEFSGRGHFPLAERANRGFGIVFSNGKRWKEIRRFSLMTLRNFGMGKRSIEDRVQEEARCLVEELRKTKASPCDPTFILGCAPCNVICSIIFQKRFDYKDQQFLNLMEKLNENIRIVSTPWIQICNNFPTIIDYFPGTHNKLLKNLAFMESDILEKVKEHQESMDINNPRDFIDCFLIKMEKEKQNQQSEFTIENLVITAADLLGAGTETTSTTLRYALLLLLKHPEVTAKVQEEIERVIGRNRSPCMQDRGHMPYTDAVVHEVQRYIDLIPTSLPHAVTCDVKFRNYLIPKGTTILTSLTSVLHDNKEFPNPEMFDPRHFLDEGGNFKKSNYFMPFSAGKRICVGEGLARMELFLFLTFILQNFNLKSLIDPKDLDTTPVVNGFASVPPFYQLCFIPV
Sequence of Caspase-3 (Homo sapiens) (P42574 whole entry, looked up): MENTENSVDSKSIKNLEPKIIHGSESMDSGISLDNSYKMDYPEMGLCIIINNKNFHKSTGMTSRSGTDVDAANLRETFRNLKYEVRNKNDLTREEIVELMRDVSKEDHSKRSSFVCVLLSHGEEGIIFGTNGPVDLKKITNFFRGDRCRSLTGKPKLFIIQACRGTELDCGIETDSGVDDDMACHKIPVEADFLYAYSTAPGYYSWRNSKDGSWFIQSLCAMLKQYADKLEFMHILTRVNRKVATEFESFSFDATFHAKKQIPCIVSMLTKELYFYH
Sequence of Cytochrome P450 3A4 (Homo sapiens) (P08684 whole entry, looked up): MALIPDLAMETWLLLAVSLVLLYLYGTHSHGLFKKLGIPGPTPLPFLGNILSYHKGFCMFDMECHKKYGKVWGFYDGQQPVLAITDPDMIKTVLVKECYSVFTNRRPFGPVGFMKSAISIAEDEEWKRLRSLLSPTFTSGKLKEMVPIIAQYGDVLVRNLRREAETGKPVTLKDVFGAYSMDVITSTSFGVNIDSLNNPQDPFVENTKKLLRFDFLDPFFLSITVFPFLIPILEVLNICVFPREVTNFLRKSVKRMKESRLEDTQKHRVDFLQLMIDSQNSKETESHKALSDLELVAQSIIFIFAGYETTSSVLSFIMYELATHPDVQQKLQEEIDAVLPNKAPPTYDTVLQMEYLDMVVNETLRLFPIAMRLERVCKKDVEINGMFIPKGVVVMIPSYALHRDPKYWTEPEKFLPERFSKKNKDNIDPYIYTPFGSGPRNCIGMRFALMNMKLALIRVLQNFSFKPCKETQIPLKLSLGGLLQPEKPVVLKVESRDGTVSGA

O=[N+]([O-])c1ccc(Oc2ccc(Cl)cc2Cl)cc1
inactive: [2] | [3] | [4] | [5] | [6] | [7] | [9] | [12] | [13] | [15] | [17] | [18]
active: [1] 66.9 µM | [8] 27.2 µM | [10] 12.8 µM | [11] 12.4 µM | [14] 58 µM | [16] 50 µM

CN(C)[C@@H]1C(=O)C(C(N)=O)=C(O)[C@@]2(O)C(=O)C3=C(O)c4c(O)cccc4[C@@](C)(O)[C@H]3C[C@@H]12
inactive: [1] | [2] | [3] | [4] | [5] | [6] | [7] | [9] | [10] | [11] | [12] | [14] | [15] | [19] | [16] | [17] | [20] | [18]

CC(C)(C)OOC(C)(C)CCC(C)(C)OOC(C)(C)C
inactive: [1] | [2] | [3] | [4] | [7] | [8] | [10] | [12] | [13] | [14] | [15] | [19] | [16] | [17] | [20] | [18]

Clc1ccc(C(c2ccc(Cl)cc2)C(Cl)Cl)cc1
inactive: [2] | [4] | [5] | [6] | [7] | [8] | [9] | [13] | [16] | [17] | [20] | [18]
active: [1] 14 µM | [3] 60.5 µM | [10] 2.87 µM | [12] 12.7 µM | [14] 52.5 µM | [15] 50 µM

OCCOCCO
inactive: [1] | [2] | [3] | [4] | [5] | [6] | [7] | [8] | [9] | [12] | [13] | [14] | [15] | [16] | [17] | [20] | [18]
active: [10] 0.128 µM

C[C@]12C=CC3=C4CCC(=O)C=C4CC[C@H]3[C@@H]1CC[C@@H]2O
inactive: [2] | [3] | [5] | [6] | [8] | [9] | [16] | [17] | [18]
active: [1] 50 µM | [4] 14.8 µM | [11] 65.3 µM | [13] 50 µM

Brc1ccc(Oc2ccccc2)cc1
active: [10] 78.1 µM
inactive: [1] | [2] | [3] | [4] | [5] | [6] | [7] | [8] | [9] | [12] | [13] | [14] | [15] | [16] | [17] | [20] | [18]

Cc1cc(N=Nc2ccccc2C)ccc1N
active: [1] 4.69 µM | [2] 3.13 µM | [3] 2.97 µM | [4] 78 µM | [8] 31.4 µM | [10] 5.08 µM | [11] 4.72 µM | [12] 5.98 µM | [13] 4.8 µM | [14] 12.8 µM | [15] 4.52 µM
inactive: [6] | [7] | [9] | [16] | [17] | [20] | [18]

— PubChem BioAssay (EPA / NIEHS)
